Test [1] has as its target Alpha-galactosidase A (Homo sapiens) (UniProt P06280). Description: Counterscreen for Glucocerebrosidase Inhibitors: qHTS Assay for Human alpha-Galactosidase at pH 4.5 (AID 992). Note: 0% is about no effect. In a few lines: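 Concentration-response curves (0.7 nM to 77 uM final) were modeled with the Hill equation to give AC50. Reactions: 2 nM enzyme, 80 uM fluorogenic alpha-galactoside, pH 4.5 citric acid buffer, 20 min, room temperature.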
For orientation: The purpose of a counterscreen is to sort out artefacts and off-target activity.

The target of test [2] is alpha-glucosidase (Oryza sativa, rice) (UniProt Q653V4). Description: Counterscreen for Glucocerebrosidase Inhibitors: qHTS Assay for Rice alpha-Glucosidase at pH 5.0 (AID 997).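 Note: 0% = full activity with enzyme and -100% = basal without enzyme.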 Summed up:
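Rice alpha-glucosidase (4 nM final) with 400 uM 4-methylumbelliferyl-alpha-D-glucopyranoside in citrate buffer pH 5.0, 20 min at room temperature, stopped at pH 10; fluorescence 365/440 nm, compounds 0.7 nM–77 uM, AC50 from Hill fits.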

A short description of test [3]: Validation of Assay for Modulators of Lamin A Splicing (AID 1459; active = well fitted curve in the direction sought with a large enough effect in the signal ratio; the % refers to the signal ratio;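 note: cells exposed to compound for two days before reading; 0% is about no effect; ratio rise marks activators and ratio drop marks inhibitors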). In a few lines: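 S3 HeLa stably expressing lamin A-EGFP splicing minigene and DsRed2, 600 cells/well in Opti-MEM with 2% FBS, treated 48 h at 37C; laser-scanning cytometry gives GFP/RFP total intensity ratio; ancitabine positive control, 0.5% DMSO vehicle.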
Test [4] deals with DNA repair nuclease/redox regulator APEX1 (Homo sapiens) (UniProt P27695). Description: qHTS Validation Assay for Inhibitors of the Human Apurinic/apyrimidinic Endonuclease 1 (APE1) (AID 1705;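 note: TAMRA fluorescence gain over two minutes as APE1 cuts a quenched THF abasic duplex; % is set by controls: 0 for no effect and ±100 for the full control effect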). Summed up:
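Fluorogenic double-stranded THF abasic-site substrate (5'-TAMRA/3'-BHQ-2), 50 nM final. Enzyme preincubated with compound 15 min at room temperature, then substrate added. Kinetic fluorescence (ex 525/em 598 nm) read three times at 60 s intervals; activity taken as third-minus-first read difference.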
(Quantitative high-throughput screening tests each substance at several concentrations.)

A short description of test [5]: Counterscreen for APE1 Inhibitors: Fluorescent Dye Displacement Validation Assay (AID 1707).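 Note: plate controls were ThO with dsDNA and no compound for no effect and ThO without dsDNA for full effect.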 In a few lines: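 Assay buffer: Tris-HCl pH7.5 with 50mM NaCl, 2 mM MgCl2, 0.01% Tween-20. Dye 250 nM, duplex 50 nM final. Readout: decrease in ThO endpoint fluorescence, 480 nm excitation, 540 nm emission.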
The nature of test [6]: qHTS for differential inhibitors of proliferation of Plasmodium falciparum line 7G8 (AID 1815).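 Note: parasite growth measured after three days of incubation; plate controls were vehicle wells for no effect and reference inhibitor wells for full effect.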
Test [7] in a line: qHTS for differential inhibitors of proliferation of Plasmodium falciparum line 3D7 (AID 1876). Note: potency is the fitted concentration of half-maximal effect.
The target of test [8] is Endonuclease 4 (Escherichia coli (strain K12)) (UniProt P0A6C1). The test can be described thus: Counterscreen for APE1 Inhibitors: qHTS Validation Assay for Inhibitors of Endonuclease IV (AID 1708). Note: % is set by controls: 0 for no effect and ±100 for the full control effect. Summed up:
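Concentration-response counterscreen run identically to the APE1 assay: 15 min room-temperature preincubation of 2 nM enzyme with compound, reaction started with 50 nM quenched abasic DNA, progress taken from kinetic fluorescence.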

A short description of test [9]: qHTS for differential inhibitors of proliferation of Plasmodium falciparum line GB4 (AID 1816).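 For activity change, negative = inhibition: 0% = vehicle DMSO and -100% = reference inhibitor.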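 Note: parasite growth measured after 72 h incubation.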 Note: potency is the fitted concentration of half-maximal effect. Particulars: Potency: Plasmodium falciparum GB4 proliferation inhibition.
Test [10] in a line: qHTS Assay for Lipid Storage Modulators (AID 1519; calls by dose curve; for activity change, negative = inhibition: % is set by controls: 0 for no effect and ±100 for the full control effect). Particulars: Drosophila S3 cells, BODIPY lipid droplet/cell ratio, laser cytometry, cells loaded with oleic acid; for activity change, negative = inhibition: at 57.5 µM (top of the series). Summed up:
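Cells seeded at 5,000 per well were treated with compounds over a concentration series and loaded with oleic acid (400 uM, as added). Lipid droplet fluorescence (488 nm excitation, 500-530 nm channel) was read by laser-scanning cytometry and normalized to 20 uM Triacsin C.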

The mark [11] stands for this setting: measured here: cell count channel max response.
Where [12] appears, read: measured here: lipid channel max response.

Results filed as inconclusive are left out. Activity calls are given as the source filed them. Unless noted, calls come from the whole dose curve; as a rule, active = well fitted curve in the direction sought with a large enough effect; inconclusive = small, poorly fitted or top-dose-only effect, or another doubt; inactive = no such curve, though single readings can be large; an effect the other way counts as inactive or inconclusive.

DNA repair nuclease/redox regulator APEX1 (Homo sapiens), sequence (P27695 whole entry, looked up): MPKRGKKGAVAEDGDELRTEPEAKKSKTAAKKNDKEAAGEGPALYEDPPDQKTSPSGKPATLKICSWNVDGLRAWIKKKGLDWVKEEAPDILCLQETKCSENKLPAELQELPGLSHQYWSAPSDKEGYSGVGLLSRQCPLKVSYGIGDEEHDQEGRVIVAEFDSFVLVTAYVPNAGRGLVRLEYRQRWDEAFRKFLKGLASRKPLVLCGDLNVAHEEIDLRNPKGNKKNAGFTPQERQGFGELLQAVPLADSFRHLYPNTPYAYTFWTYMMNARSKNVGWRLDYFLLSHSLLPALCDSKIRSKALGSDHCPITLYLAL
Alpha-galactosidase A (Homo sapiens), sequence (P06280 whole entry, looked up): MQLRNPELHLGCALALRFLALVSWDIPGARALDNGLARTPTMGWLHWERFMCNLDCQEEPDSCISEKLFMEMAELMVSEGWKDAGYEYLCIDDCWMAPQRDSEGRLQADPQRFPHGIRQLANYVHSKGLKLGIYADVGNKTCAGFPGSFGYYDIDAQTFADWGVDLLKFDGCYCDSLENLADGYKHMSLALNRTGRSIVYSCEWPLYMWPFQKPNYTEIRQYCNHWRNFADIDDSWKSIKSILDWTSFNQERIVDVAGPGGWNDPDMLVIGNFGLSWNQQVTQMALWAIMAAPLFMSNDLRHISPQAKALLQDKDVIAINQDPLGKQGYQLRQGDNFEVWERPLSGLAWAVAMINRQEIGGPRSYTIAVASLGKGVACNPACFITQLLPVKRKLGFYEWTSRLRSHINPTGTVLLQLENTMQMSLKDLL

For the compound `O=[N+]([O-])c1cccc2c(Br)[nH]nc12`, the compound was classed as inactive in test [1], in test [2] and in test [3]. Besides, the Potency result in test [4], in [5], in [6] and in test [7] was “inactive” each time.
Consider `CN(C)C(=O)/N=N/C(=O)N(C)C`, for which the outcome in test [3] was inactive. Moreover, the Potency entry in test [5], in [8], in test [6], in [9] and in test [7] was “inactive” each time.
In the case of `Nc1ccc(N2C(=O)c3ccccc3C2=O)c(Cl)c1`, the result in [1], in [2] and in test [3] was inactive. Also, the Potency entry in test [4], in [5], in [6], in [9] and in [7] was “inactive” throughout.
As to `COC1(C2=NCCN2)COc2ccccc2O1` (configuration not stated), the compound was classed as inactive in [3]. The Potency result in test [5], in [8], in test [6] and in test [7] was “inactive” throughout.
Turning to `CC(N)(Cc1ccc(O)c(O)c1)C(=O)O` (configuration not stated), the compound was classed as inactive in [3]. The Potency entry in test [5], in [8], in test [6] and in [7] was “inactive” in each case.
For `C=CC1(C)CC(=O)C2(O)C(C)(O1)C(OC(C)=O)C(O)C1C(C)(C)CCC(O)C12C` (configuration not stated), the compound was called inactive in test [3]. In addition, the Potency entry in test [5], in test [8], in test [9] and in test [7] was “inactive” each time.
As for `O=C(O)c1cc(=O)cc(C(=O)O)[nH]1`, the compound was classed as inactive in test [1], in [2] and in test [3]. Further, the Potency entry in test [4], in test [5], in test [6], in [9] and in [7] was “inactive” each time.
Regarding `CCCc1c(-c2ccc(O)cc2)nn(-c2ccc(O)cc2)c1-c1ccc(O)cc1`, the compound was classed as inactive in test [1], in test [2] and in [3]. Further, the Potency result in test [4], in [5], in [9] and in test [7] was “inactive” in each case.
For the compound `c1ccc2c(c1)CC(N1CCN(c3cccc4c3OCCO4)CC1)C2`, the result in test [1], in test [2] and in [3] was inactive. The Potency entry in [4] and in [5] was “inactive” each time. For the same compound, the Potency in [7] was 12.6 µM (active).
As to `O=C(OCCN1CCOCC1)C1(c2ccccc2)CCCCC1`, the call in test [1], in [2] and in test [3] was inactive. The Potency entry in test [4] and in [5] was “inactive” each time. For the same compound, in test [9], the Potency is 10 µM (active).
Consider `Cn1c(=O)c2[nH]c(-c3ccc(S(=O)(=O)O)cc3)nc2n(C)c1=O`, for which the compound was called inactive in test [1], in test [2] and in test [3]. For the same compound, the Potency result in test [4] and in test [8] was “inactive” each time.
Take `CCCn1c(=O)c2[nH]c(-c3ccc(S(=O)(=O)O)cc3)nc2n(CCC)c1=O`: the call in test [1], in test [2] and in test [3] was inactive. Also, the Potency entry in [4], in [6] and in test [7] was “inactive” in each case.
With `N[C@H](C(=O)O)[C@H]1C[C@@H]1C(=O)O`, in test [3], the outcome was inactive. For the same compound, the Potency entry in test [5], in [8], in [6], in test [9] and in test [7] was “inactive” throughout.
Regarding `Nc1ccc(-c2ccc3ccccc3n2)cc1`, the call in test [1], in test [2] and in test [3] was inactive. Also, the Potency entry in test [4] and in [5] was “inactive” throughout.
Turning to `NC1(C(=O)O)CCCCC1`, the result in test [1], in [2] and in test [3] was inactive. For the same compound, the Potency entry in [4], in test [5], in [6], in [9] and in test [7] was “inactive” throughout.
Take `O=c1ccn([C@@H]2O[C@H](COP(=O)(O)OP(=O)(O)O)[C@@H](O)[C@H]2O)c(=O)[nH]1`: the activity change, negative = inhibition in test [10] is 1.87% (inactive). In addition, the max response is -6.87% in test [10] (setting [11]) and -4.31% in [10] (setting [12]). Moreover, the Potency entry in [4], in test [5], in test [8], in test [6] and in test [9] was “inactive” in each case.
`CCCCCCCCCCC/C=C\C(C)(C)/C=C\CCCC(=O)O`: the compound was called inactive in test [1], in [2] and in [3]. Further, the Potency entry in [5], in test [9] and in [7] was “inactive” in each case.
Consider `O=c1[nH]c2ccccc2c2ccccc12`, for which the outcome in test [1] and in test [2] was inactive. Also, the activity change, negative = inhibition in [10] is 1.72% (inactive). For the same compound, the max response in [10] (setting [11]) is 17.8%; in [10] (setting [12]), 20.4%. For the same compound, the Potency entry in test [4], in [5], in [8], in test [9] and in test [7] was “inactive” throughout.

Values taken from PubChem BioAssay (NCATS).
